# Reference: PubChem BioAssay (NCATS)
# Several values for one entry are separate records, joined by “and”; a condition that tells them apart may be missing. Equal values may be shown once. Results filed as inconclusive are left out. A call without a number means that no potency is given here. Unmarked numbers belong to inactive results. Activity calls are given as the source filed them. The call rests on the fitted dose curve; in most records, active means well fitted curve in the direction sought with a large enough effect; inconclusive means small, poorly fitted or top-dose-only effect, or another doubt; inactive means no such curve, though single readings can be large; an effect the other way counts as inactive or inconclusive. *1 amine or outer side, *2 acyl side, *3 side chain or, on linkers, in order; H or OH if unused. Where a SMILES comes first, the peptide text is derived from it. Bridges are numbered along the chain shown (N, C = ends). [ ]: non-standard residue; d: D form. The star is where a group is joined. ξ: configuration not given here. ΔAla(3-NHCONH2) = NC(=O)NC=C(N)C(=O)O; X2 = NC1=NCCC(C(N[*:1])C(=O)[*:2])N1; pGlu = O=C1CC[C@@H](C(=O)O)N1; ξβ3hOrn = NCCCC(N)CC(=O)*; Dap = NC[CH](N)C(=O)O
# How the values were obtained:
# [1] = molecular target: Cytochrome P450 3A7 (Homo sapiens) (UniProt P24462); assay: Cytochrome P450 family 3 subfamily A member 7 (CYP3A7) small molecule antagonists: luciferase biochemical qHTS assay (AID 1963596); further: nearly all actives have a fitted effect of over 40% in size
# Procedure, shortened: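 P450-Glo luminescent assay: CYP3A7 enzyme converts a proluciferin substrate to luciferin, detected by luciferase reagent; light proportional to activity. Compounds in DMSO preincubated 10 min with enzyme-substrate mix at room temperature, then NADPH regeneration added for 1 h.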
# [2] = Viability qHTS for spleen associated tyrosine kinase inhibitor (SYKi) naive MV4-11 cells (AID 1963823); further: nearly all actives have a fitted effect of over 40% in size; further: potency means the concentration at half of the fitted maximal effect
# Procedure, shortened: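 In this viability screen, compounds acted on SYK inhibitor naive MV4-11 cells for three days (72 hr, 37 C). Remaining viable cells were measured by CellTiter-Glo luminescence following a 10 min room-temperature development.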
# [3] = Viability qHTS for spleen associated tyrosine kinase inhibitor (SYKi) drug resistant MV4-11 cells (AID 1963824); further: nearly all actives have a fitted effect of over 35% in size; further: potency means the concentration at half of the fitted maximal effect
# Procedure, shortened: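 SYK inhibitor-resistant MV4-11 AML cells, 500 per well, added to predispensed compounds and incubated 72 hr at 37 C, 5% CO2. Viability measured by CellTiter-Glo luminescence after 10 min at room temperature.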
# [4] = Cellular viability qHTS for adrenocortical cancer (ACC) cell line SW-13 (AID 1963989); conditions: SW-13 ACC cells viability, CellTiter-Glo, 48 h; activity (max response): hits give low values; further: nearly all actives have a fitted effect of over 65% in size; further: potency means the concentration at half of the fitted maximal effect;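 on activity (max response): cells grown in serum-free medium with ITS supplement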
# Procedure, shortened: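 Here, serum-free SW-13 cultures were dosed up to 46 uM. Following 48 h, ATP-dependent luminescence (CellTiter-Glo) reported viable cells, and logistic modeling produced IC50 values.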
# [5] = Quantitative highthroughput screen to assess conditional lethalithy of P12 Ichikawa cells grown in RPMI1640 with untreated serum (RPMI+s) (AID 1963881); conditions: Potency: viability; further: potency means the concentration at half of the fitted maximal effect; nearly all actives have a fitted effect of over 35% in size
# Procedure, shortened: (§1)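 Each medium arm—HPLM with 10% dialyzed FBS, or RPMI1640 with 5 mM glucose and 10% untreated or dialyzed FBS—was screened against an 11-point, 3-fold compound titration for 48 h at 37 °C, with CellTiter-Glo luminescence as endpoint.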
# [6] = Quantitative highthroughput screen to assess conditional lethalithy of SEM cells grown in Human Plasma-Like Medium with dialyzed fetal bovine serum (HPLM+ds) (AID 1963882); further: nearly all actives have a fitted effect of over 35% in size; further: potency means the concentration at half of the fitted maximal effect; on Viability: series mostly up to about 46 µM
# Procedure, shortened: as §1
# [7] = Quantitative highthroughput screen to assess conditional lethalithy of SEM cells grown in RPMI1640 with dialyzed fetal bovine serum (RPMI+ds) (AID 1963884); further: nearly all actives have a fitted effect of over 35% in size; further: potency means the concentration at half of the fitted maximal effect; on Viability: series mostly up to about 46 µM
# Procedure, shortened: as §1
# [8] = Quantitative highthroughput screen to assess conditional lethalithy of SEM cells grown in RPMI1640 with unreated serum (RPMI+s) (AID 1963883); further: nearly all actives have a fitted effect of over 35% in size; further: potency means the concentration at half of the fitted maximal effect
# Procedure, shortened: as §1
# [9] = Cellular viability qHTS for adrenocortical cancer (ACC) cell line NCI-H295R (AID 1963990); further: nearly all actives have a fitted effect of over 60% in size; further: potency means the concentration at half of the fitted maximal effect
# Procedure, shortened: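 Viability of NCI-H295R after 48 h of treatment (final up to 46 uM) measured through cellular ATP luminescence.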
# [10] = Quantitative highthroughput screen to assess conditional lethalithy of P12 Ichikawa cells grown in Human Plasma-Like Medium with dialyzed fetal bovine serum (HPLM+ds) (AID 1963879); conditions: Potency: viability
# Procedure, shortened: as §1
# [11] = Quantitative highthroughput screen to assess conditional lethalithy of P12 Ichikawa cells grown in RPMI1640 with dialyzed fetal bovine serum (RPMI+ds) (AID 1963880); conditions: Potency: P12-Ichikawa viability
# Procedure, shortened: as §1
# Sequence of Cytochrome P450 3A7 (Homo sapiens) (P24462 whole entry, looked up): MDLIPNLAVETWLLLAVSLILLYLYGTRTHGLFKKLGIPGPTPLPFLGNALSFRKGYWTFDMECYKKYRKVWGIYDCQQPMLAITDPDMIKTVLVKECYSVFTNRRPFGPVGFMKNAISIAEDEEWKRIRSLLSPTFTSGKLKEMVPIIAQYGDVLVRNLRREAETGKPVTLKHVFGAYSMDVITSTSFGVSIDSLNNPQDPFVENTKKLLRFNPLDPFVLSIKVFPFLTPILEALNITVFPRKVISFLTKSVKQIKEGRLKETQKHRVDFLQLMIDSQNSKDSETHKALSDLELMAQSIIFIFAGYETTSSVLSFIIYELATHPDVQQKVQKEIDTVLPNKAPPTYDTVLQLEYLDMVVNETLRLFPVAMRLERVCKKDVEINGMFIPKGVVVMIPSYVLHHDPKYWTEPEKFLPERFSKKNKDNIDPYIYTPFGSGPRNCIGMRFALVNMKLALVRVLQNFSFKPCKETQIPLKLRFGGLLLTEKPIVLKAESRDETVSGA
smiles,measurement,setting,value
O=C1N=C(O)CN1/N=C/c1ccc(-c2ccc([N+](=O)[O-])cc2)o1,Potency,[1],inactive
same,Potency,[2],inactive
same,Potency,[3],inactive
same,activity (max response),[4],12.2%
CC(=O)N[C@@H](CO)C(=O)N[C@@H](CC(=O)O)C(=O)N[C@@H](CCCCN)C(=O)N1CCC[C@H]1C(=O)O (Ac-SDKP-OH),Potency,[1],inactive
same,Potency,[2],inactive
same,Potency,[3],inactive
same,activity (max response),[4],0.638%
CC(C)(C)NCC(O)c1ccc(O)c(CO)c1 (configuration not stated),Potency,[1],inactive
same,Potency,[2],inactive
same,Potency,[3],inactive
same,Potency,[5],4.18 µM (active)
same,Potency,[6],inactive
same,Potency,[7],inactive
same,activity (max response),[4],0.289% and -0.385%
CCCc1ncc(C[n+]2ccccc2C)c(N)n1,Potency,[1],inactive
same,Potency,[2],inactive
same,Potency,[3],inactive
same,activity (max response),[4],-17.3%
CC(=O)Nc1cccc(O)c1,Potency,[1],inactive
same,Potency,[2],inactive
same,Potency,[3],inactive
same,activity (max response),[4],-1.77%
Cc1[nH]c(/C=C2\C(=O)Nc3ccc(F)cc32)c(C)c1C(=O)NC[C@H](O)CN1CCOCC1,Potency,[1],inactive
same,Potency,[2],13 nM (active) and 26.3 nM (active)
same,Potency,[3],23.1 nM (active) and 46.8 nM (active)
same,activity (max response),[4],-9.94%
CCOc1ncc(F)c(=O)[nH]1,Potency,[1],inactive
same,Potency,[2],inactive
same,Potency,[3],inactive
same,activity (max response),[4],18.7%
CC1(C)S[C@@H]2[C@H](NC(=O)C(C(=O)O)c3ccccc3)C(=O)N2[C@H]1C(=O)O (some centres not stated),Potency,[1],inactive
same,Potency,[2],inactive
same,Potency,[3],inactive
same,activity (max response),[4],3.14%
O=C(O)[C@@H](O)[C@H](O)[C@H](O)[C@@H](O)C(=O)O,Potency,[1],inactive
same,Potency,[2],inactive
same,Potency,[3],inactive
same,activity (max response),[4],9.05%
O=C(O)Cc1sc(-c2ccccc2)nc1-c1ccc(Cl)cc1,Potency,[1],inactive
same,Potency,[2],inactive
same,Potency,[3],inactive
same,activity (max response),[4],0.388%
Cc1cn([C@@H]2O[C@H](CO)[C@@H](O)[C@H]2F)c(=O)[nH]c1=O,Potency,[1],inactive
same,Potency,[2],inactive
same,Potency,[3],inactive
same,Potency,[6],inactive
same,Potency,[8],inactive
same,Potency,[7],inactive
same,activity (max response),[4],7.23%
same,Potency,[9],inactive
O=C(NCC(O)CO)c1c(I)c(C(=O)NCC(O)CO)c(I)c(N(CCO)C(=O)CO)c1I (configuration not stated),Potency,[1],inactive
same,Potency,[2],inactive
same,Potency,[3],inactive
same,activity (max response),[4],-7.35%
C[C@H](Nc1ncnc2nc[nH]c12)c1cc2cccc(Cl)c2c(=O)n1-c1ccccc1,Potency,[1],inactive
same,Potency,[2],11.8 µM (active)
same,Potency,[3],5.8 µM (active) and 6.61 µM (active)
same,activity (max response),[4],-1.12%
O=C(CO)N1CCC(c2[nH]nc(-c3ccc(Cl)cc3)c2-c2ccncn2)CC1,Potency,[1],inactive
same,Potency,[2],2.31 µM (active)
same,Potency,[3],9.2 µM (active)
same,Potency,[7],13.2 µM (active)
same,activity (max response),[4],-7.74%
same,Potency,[9],inactive
CCCc1ncc(C(=O)O)s1,Potency,[1],inactive
same,Potency,[2],inactive
same,Potency,[3],inactive
same,activity (max response),[4],8.93%
CN1[C@@H]2CC[C@H]1CC(OC(=O)C(O)c1ccccc1)C2 (some centres not stated),Potency,[1],inactive
same,Potency,[2],inactive
same,Potency,[3],inactive
same,activity (max response),[4],7.83%
CCNC(=O)[C@@H]1CCCN1C(=O)[C@H](CCCN=C(N)N)NC(=O)[C@H](CC(C)C)NC(=O)CNC(=O)[C@H](Cc1ccc(O)cc1)NC(=O)[C@H](CO)NC(=O)[C@H](Cc1c[nH]c2ccccc12)NC(=O)[C@H](Cc1cnc[nH]1)NC(=O)[C@@H]1CCC(=O)N1 ([pGlu]HWSYGLRP-NHEt),Potency,[1],inactive
same,Potency,[2],13.3 µM (active)
same,Potency,[3],inactive
same,activity (max response),[4],7.58%
Cc1cc(C2CCCCC2)n(O)c(=O)c1,Potency,[1],inactive
same,Potency,[2],2.31 µM (active) and 4.68 µM (active)
same,Potency,[3],2.59 µM (active) and 3.35 µM (active) and 3.72 µM (active)
same,Potency,[6],13.2 µM (active)
same,Potency,[8],11.8 µM (active)
same,Potency,[4],1.3 µM (active) and 25.1 µM (active)
same,Potency,[9],2 µM (active)
CCN1CCc2nc(N)oc2CC1,Potency,[1],inactive
same,Potency,[2],inactive
same,Potency,[3],inactive
same,activity (max response),[4],7.47%
COc1c(OCCCN2CCOCC2)ccc2c3n(c(=NC(=O)c4cnc(N)nc4)nc12)CCN3,Potency,[1],inactive
same,Potency,[2],47.3 nM (active) and 53.9 nM (active)
same,Potency,[3],37.6 nM (active) and 241 nM (active)
same,Potency,[10],0.182 µM (active)
same,Potency,[8],2.04 µM (active)
same,Potency,[9],0.237 µM (active)
COC(=O)Nc1nc2ccc(C(=O)c3ccccc3)cc2[nH]1,Potency,[1],inactive
same,Potency,[2],0.332 µM (active)
same,Potency,[3],596 nM (active) and 372 nM (active)
same,Potency,[11],1.87 µM (active)
same,Potency,[5],0.332 µM (active)
same,Potency,[4],130 nM (active) and 316 nM (active)
same,Potency,[9],103 nM (active) and 141 nM (active)
COC(=O)c1ccc(O)cc1,Potency,[1],inactive
same,Potency,[2],inactive
same,Potency,[3],inactive
same,activity (max response),[4],11.5%
NCCCC(N)CC(=O)NCC1NC(=O)C(CO)NC(=O)C(N)CNC(=O)C(C2CCN=C(N)N2)NC(=O)C(=CNC(N)=O)NC1=O (stereo not drawn) (H-[Dap]S[Dap](ξβ3hOrn)[ΔAla(3-NHCONH2)][X2]; lactam 1-C; configuration not given here),"activity change, negative = inhibition",[1],0.114% [at 0.91 µM]
same,viability (% of control),[2],84.9% [at 0.588 µM]
same,"viability, % of control",[3],101% [at 0.588 µM]
same,activity (max response),[4],-2.59%
O=S(=O)(O)NC1CCCCC1,Potency,[1],inactive
same,Potency,[2],inactive
same,Potency,[3],inactive
same,activity (max response),[4],6.85%
O=c1[nH]c([C@@H]2CCCN2)nc2c1oc1ccc(Cl)cc12,Potency,[1],inactive
same,Potency,[2],8.2 µM (active) and 16.6 µM (active)
same,Potency,[3],16.4 µM (active)
same,activity (max response),[4],-13.8%
